The results in this text go back to the supplement of paper PMC10849652.

Of roughly 8,800 targets only a part is listed; those with a hit were picked by preference. About 0.5% of all pairs of compound and target were hits.

Chain of UniProt P04183 (P04183 whole entry, looked up): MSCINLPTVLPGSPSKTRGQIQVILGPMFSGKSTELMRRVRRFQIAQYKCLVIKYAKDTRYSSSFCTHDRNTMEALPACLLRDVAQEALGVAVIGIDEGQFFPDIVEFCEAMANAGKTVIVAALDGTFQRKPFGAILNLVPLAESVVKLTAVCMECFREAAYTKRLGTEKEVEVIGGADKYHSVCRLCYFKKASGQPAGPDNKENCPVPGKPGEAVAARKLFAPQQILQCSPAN
Chain of UniProt Q9UNY4 (Q9UNY4 whole entry, looked up): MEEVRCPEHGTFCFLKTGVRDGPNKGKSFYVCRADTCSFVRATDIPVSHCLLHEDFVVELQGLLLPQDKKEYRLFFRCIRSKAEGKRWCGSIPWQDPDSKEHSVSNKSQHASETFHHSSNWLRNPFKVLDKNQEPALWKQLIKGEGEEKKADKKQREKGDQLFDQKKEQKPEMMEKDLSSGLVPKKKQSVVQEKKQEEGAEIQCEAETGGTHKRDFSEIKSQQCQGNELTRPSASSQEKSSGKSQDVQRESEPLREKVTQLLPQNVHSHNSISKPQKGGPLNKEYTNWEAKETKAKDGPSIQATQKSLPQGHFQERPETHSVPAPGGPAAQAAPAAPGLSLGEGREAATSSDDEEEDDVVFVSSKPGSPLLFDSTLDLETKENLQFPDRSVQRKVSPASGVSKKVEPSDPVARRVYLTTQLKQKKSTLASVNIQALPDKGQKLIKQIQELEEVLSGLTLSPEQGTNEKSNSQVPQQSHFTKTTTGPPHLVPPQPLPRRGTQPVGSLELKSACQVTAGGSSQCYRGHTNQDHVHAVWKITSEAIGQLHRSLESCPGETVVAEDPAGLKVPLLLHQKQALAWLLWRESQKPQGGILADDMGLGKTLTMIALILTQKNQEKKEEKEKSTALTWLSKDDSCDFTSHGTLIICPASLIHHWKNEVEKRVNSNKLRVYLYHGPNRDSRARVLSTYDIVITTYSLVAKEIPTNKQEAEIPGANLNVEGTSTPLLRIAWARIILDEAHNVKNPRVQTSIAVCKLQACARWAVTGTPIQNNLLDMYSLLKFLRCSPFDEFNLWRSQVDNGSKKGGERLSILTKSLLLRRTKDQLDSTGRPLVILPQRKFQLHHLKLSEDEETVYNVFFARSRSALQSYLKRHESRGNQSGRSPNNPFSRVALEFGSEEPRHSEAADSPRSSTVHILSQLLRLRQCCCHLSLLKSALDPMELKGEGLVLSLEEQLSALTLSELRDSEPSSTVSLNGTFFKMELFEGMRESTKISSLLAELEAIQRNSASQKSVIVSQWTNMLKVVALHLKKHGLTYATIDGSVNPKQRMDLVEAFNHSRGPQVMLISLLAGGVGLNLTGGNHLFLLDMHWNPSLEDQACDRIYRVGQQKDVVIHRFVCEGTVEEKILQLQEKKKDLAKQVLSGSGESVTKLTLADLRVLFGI
Chain of UniProt Q14166 (Q14166 whole entry, looked up): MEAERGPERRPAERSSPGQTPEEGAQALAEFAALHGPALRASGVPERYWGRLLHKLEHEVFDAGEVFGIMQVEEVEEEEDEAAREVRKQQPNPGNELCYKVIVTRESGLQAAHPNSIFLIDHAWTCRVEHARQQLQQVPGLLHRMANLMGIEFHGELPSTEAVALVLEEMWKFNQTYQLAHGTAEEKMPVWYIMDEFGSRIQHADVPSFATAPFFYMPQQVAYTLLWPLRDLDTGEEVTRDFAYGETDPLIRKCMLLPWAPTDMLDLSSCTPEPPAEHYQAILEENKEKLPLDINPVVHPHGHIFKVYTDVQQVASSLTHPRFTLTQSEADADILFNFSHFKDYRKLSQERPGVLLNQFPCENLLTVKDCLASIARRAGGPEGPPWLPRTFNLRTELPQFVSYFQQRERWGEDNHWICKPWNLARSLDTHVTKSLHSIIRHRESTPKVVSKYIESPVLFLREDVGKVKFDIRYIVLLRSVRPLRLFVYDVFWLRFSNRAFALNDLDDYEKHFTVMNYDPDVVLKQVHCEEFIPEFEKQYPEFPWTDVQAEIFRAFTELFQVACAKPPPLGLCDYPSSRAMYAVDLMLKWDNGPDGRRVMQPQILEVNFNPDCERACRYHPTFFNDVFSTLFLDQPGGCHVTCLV
Chain of UniProt P07437 (P07437 whole entry, looked up): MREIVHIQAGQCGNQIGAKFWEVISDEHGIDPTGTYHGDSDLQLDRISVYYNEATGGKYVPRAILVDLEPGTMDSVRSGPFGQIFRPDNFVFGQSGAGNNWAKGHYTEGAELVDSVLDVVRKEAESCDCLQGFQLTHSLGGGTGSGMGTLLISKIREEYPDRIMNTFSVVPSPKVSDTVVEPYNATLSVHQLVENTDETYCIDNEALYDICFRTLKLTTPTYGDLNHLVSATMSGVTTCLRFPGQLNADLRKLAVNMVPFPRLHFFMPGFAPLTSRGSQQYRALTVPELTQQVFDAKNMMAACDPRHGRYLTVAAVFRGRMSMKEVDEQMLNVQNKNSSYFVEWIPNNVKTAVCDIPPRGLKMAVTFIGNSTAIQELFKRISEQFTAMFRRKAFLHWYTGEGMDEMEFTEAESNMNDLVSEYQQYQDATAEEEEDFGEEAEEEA
Chain of UniProt P68363 (P68363 whole entry, looked up): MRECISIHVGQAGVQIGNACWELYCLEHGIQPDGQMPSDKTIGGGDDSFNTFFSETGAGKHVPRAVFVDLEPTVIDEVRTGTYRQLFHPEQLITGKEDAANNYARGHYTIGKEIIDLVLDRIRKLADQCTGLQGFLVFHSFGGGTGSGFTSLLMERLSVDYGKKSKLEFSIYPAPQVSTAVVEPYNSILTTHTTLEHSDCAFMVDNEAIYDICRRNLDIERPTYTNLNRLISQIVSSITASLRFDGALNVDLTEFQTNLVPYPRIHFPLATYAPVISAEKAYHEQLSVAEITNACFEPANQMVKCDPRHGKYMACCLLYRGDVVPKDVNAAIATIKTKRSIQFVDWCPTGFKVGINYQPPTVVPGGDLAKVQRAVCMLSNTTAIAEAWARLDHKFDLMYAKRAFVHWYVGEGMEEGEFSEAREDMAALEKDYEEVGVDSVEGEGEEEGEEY
Chain of UniProt Q9ULW0 (Q9ULW0 whole entry, looked up): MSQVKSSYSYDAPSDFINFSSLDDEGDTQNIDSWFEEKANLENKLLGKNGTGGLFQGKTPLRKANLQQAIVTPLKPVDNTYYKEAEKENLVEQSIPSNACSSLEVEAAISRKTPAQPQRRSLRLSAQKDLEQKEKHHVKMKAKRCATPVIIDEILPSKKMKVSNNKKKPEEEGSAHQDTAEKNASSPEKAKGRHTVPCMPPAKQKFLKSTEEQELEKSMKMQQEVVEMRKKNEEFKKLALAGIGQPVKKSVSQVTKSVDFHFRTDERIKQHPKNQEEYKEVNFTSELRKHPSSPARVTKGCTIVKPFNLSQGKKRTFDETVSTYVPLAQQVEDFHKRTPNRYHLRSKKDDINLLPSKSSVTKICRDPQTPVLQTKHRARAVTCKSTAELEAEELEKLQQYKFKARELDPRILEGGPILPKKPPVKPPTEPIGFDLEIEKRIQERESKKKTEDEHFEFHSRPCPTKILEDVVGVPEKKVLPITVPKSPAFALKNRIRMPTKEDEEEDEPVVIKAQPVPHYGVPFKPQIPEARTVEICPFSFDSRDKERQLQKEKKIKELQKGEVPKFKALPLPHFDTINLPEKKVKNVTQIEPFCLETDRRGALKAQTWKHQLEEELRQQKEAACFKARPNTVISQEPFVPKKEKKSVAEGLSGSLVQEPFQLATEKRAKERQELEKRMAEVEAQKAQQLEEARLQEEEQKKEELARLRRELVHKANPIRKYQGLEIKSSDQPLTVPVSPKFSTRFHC
Chain of UniProt Q9Y5L0 (Q9Y5L0 whole entry, looked up): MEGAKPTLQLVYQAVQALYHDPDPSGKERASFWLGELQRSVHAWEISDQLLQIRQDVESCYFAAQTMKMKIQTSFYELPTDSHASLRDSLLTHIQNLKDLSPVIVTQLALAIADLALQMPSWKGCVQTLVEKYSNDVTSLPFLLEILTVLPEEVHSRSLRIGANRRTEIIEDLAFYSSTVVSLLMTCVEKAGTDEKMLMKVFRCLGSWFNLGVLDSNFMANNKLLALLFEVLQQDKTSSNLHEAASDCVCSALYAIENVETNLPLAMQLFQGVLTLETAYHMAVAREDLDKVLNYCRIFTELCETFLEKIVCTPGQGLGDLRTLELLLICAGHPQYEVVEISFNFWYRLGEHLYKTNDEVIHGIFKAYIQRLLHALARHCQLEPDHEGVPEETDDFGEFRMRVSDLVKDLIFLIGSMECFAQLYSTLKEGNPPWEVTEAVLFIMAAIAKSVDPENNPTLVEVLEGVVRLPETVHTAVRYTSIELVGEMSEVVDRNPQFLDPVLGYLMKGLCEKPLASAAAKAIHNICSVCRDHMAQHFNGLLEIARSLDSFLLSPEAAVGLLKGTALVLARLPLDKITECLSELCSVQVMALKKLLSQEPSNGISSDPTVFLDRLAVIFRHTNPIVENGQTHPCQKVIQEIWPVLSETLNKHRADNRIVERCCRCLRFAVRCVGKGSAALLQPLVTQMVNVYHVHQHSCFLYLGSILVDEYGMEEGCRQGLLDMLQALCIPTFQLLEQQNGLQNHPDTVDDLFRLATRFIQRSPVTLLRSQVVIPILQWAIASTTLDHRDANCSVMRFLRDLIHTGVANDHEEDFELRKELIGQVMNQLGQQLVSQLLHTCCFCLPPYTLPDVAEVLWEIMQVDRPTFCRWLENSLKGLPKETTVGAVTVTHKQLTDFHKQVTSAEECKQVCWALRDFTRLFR
Chain of UniProt Q8N511 (Q8N511 whole entry, looked up): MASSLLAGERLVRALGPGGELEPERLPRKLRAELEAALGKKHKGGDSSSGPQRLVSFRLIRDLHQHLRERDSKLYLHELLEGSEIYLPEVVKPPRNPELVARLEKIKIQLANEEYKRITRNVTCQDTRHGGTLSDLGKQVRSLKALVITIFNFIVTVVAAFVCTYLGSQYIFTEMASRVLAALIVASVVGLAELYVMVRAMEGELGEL
Chain of UniProt P11441 (P11441 whole entry, looked up): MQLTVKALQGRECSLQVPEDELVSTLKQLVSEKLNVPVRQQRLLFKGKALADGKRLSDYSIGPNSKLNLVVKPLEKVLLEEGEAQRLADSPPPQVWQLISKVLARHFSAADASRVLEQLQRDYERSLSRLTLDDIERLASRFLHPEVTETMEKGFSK

Compound in the experiment: c1ccc([C@@H]2C[C@H]2NC2CCNCC2)cc1
The experiment can be described thus: log2 fold change, soluble protein after heating vs DMSO (PISA); higher = thermal stabilisation; K562 lysate, 10 uM; active = over 0.2 and 3.5 SD of the protein, either way, in both replicates (recomputed). The method in brief: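 The values are log-two fold changes in thermal stability compared with solvent controls and come from duplicates. They were obtained by TMTpro 16plex LC-MS/MS, with channel sums equalised, on the supernatant after 21,000xg for 90 min. That supernatant came from crude K562 extract at 1 mg/mL protein treated with 10 μM compound for 30 min, heated for 3 min across 48°C-58°C, pooled and brought to 0.5% NP-40 at 4°C.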
For the target TTLL12 (UniProt V9GY16), the log2 fold change was -0.065 (inactive). The result for TGFBRAP1 (UniProt Q8WUH2) reads -0.014 (inactive).

Regarding TPX2 (UniProt Q9ULW0), the log2 fold change was 0 (inactive).

On to UBL4A (UniProt P11441), for which the log2 fold change is 0.073 (inactive). Regarding TRAPPC12 (UniProt Q8WVT3), the log2 fold change was 0.015 (inactive). To TNPO3 (UniProt Q9Y5L0) belongs -0.029 (inactive).

With UCHL5 isoform 3 (UniProt Q9Y5K5), the log2 fold change is 0.029 (inactive).

Take UBE3B (UniProt Q7Z3V4): the log2 fold change is 0.078 (inactive).

As for TFCP2 (UniProt Q12800), the log2 fold change is -0.103 (inactive). The result for TFPI (UniProt P10646) reads 0.269 (inactive).

For TMEM161B (UniProt Q8NDZ6), the log2 fold change is -0.025 (inactive).

As for TUBGCP4 (UniProt Q9UGJ1), the log2 fold change was -0.007 (inactive). The result for UBE2L6 (UniProt O14933) reads 0.008 (inactive); that for TSFM (UniProt P43897), -0.092 (inactive). The result for TELO2 (UniProt Q9Y4R8) reads 0.025 (inactive); that for TRIM25 (UniProt Q14258), 0.044 (inactive). To TBL2 (UniProt Q9Y4P3) belongs 0.071 (inactive); to UBE2D1 (UniProt P51668), 0.016 (inactive). TMEM177 (UniProt Q53S58): the log2 fold change was 0.068 (inactive). The result for TP53RK (UniProt Q96S44) reads 0.09 (inactive). The result for TRIM33 (UniProt H0Y612) reads 0.098 (inactive); that for TRIM11 (UniProt Q96F44), -0.001 (inactive). To TRIM44 (UniProt Q96DX7) belongs 0.083 (inactive); to TTI1 (UniProt O43156), 0.051 (inactive); to TRNAU1AP (UniProt Q9NX07), -0.048 (inactive).

With TUBA1B (UniProt P68363), the log2 fold change was -0.03 (inactive). The result for TUBB (UniProt P07437) reads -0.001 (inactive); that for TK1 (UniProt P04183), -0.116 (inactive); that for TTLL12 (UniProt Q14166), 0.033 (inactive). To TPM4 isoform 2 (UniProt P67936) belongs 0.1 (inactive). To TPP2 (UniProt P29144) belongs 0.025 (inactive); to TTF2 (UniProt Q9UNY4), 0.003 (inactive); to TUBGCP5 (UniProt Q96RT8), 0.071 (inactive). As to TUBAL3 (UniProt A6NHL2), the log2 fold change was -0.255 (inactive). To TMEM199 (UniProt Q8N511) belongs -0.029 (inactive); to TESC (UniProt Q96BS2), 0.016 (inactive).

Turning to TRMT10A (UniProt Q8TBZ6), the log2 fold change is -0.029 (inactive). To TMPO (UniProt P42166) belongs 0.059 (inactive); to TIMELESS (UniProt Q9UNS1), 0.02 (inactive).
